Inconclusive results are not listed. A call without a number means that no potency is given here. Calls of active or inactive are those of the source. Unless noted, calls follow the shape of the dose curve; as a rule, active = well fitted curve in the direction sought with a large enough effect; inconclusive = small, poorly fitted or top-dose-only effect, or another doubt; inactive = no such curve, though single readings can be large; an effect the other way counts as inactive or inconclusive.
How the values were obtained:
[1] = biological target: DNA repair nuclease/redox regulator APEX1 (Homo sapiens) (UniProt P27695); assay: qHTS Validation Assay for Inhibitors of the Human Apurinic/apyrimidinic Endonuclease 1 (APE1) (AID 1705;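 also: TAMRA fluorescence gain over two minutes as APE1 cuts a quenched THF abasic duplex; series mostly up to about 57 µM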)
Sequence of DNA repair nuclease/redox regulator APEX1 (Homo sapiens) (P27695 whole entry, looked up): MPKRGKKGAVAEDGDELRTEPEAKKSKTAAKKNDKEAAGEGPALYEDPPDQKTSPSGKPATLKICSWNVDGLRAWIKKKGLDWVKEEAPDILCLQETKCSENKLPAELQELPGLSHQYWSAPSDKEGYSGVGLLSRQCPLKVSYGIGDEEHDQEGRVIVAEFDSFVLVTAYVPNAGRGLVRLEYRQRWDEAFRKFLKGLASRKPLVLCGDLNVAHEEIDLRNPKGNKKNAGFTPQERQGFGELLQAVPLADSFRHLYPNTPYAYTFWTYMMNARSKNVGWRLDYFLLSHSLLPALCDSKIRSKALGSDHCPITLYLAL
How it was run: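 Human APE1 was preincubated with compound for 15 min at room temperature, then 50 nM (final) THF-abasic double-stranded DNA substrate bearing 5'-TAMRA and 3'-BHQ-2 was added. Incision-driven fluorescence rise (ex 525/em 598 nm) was read kinetically.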

[2] = Counterscreen for APE1 Inhibitors: Fluorescent Dye Displacement Validation Assay (AID 1707)
How it was run: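 Endpoint fluorescence read at 480 nm excitation / 540 nm emission; DNA-binding compounds lower signal by displacing 250 nM Thiazole Orange from 50 nM dsDNA containing a tetrahydrofuran abasic site, Tris-HCl pH7.5 buffer with NaCl and MgCl2.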

[3] = biological target: Endonuclease 4 (Escherichia coli (strain K12)) (UniProt P0A6C1); assay: Counterscreen for APE1 Inhibitors: qHTS Validation Assay for Inhibitors of Endonuclease IV (AID 1708)
How it was run: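 Measured as reaction progress, the fluorescence gain between first and third kinetic reads after adding 50 nM TAMRA/BHQ-2 THF duplex to 2 nM enzyme preincubated 15 min with compound; 2 mM MgCl2, pH 7.5.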

[4] = qHTS for differential inhibitors of proliferation of Plasmodium falciparum line 7G8 (AID 1815);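 also: parasite growth measured after three days of incubation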; also: potency is read from the fitted curve at half-maximal effect
[5] = qHTS for differential inhibitors of proliferation of Plasmodium falciparum line GB4 (AID 1816); conditions: Potency: Plasmodium falciparum GB4 proliferation inhibition;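 also: parasite growth measured after 72 h incubation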; also: potency is read from the fitted curve at half-maximal effect
[6] = qHTS for differential inhibitors of proliferation of Plasmodium falciparum line 3D7 (AID 1876); also: potency is read from the fitted curve at half-maximal effect
[7] = qHTS for differential inhibitors of proliferation of Plasmodium falciparum line D10 (AID 1877);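 also: parasites grown with compound for 72 h before DNA staining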; also: potency is read from the fitted curve at half-maximal effect
[8] = qHTS for differential inhibitors of proliferation of Plasmodium falciparum line Dd2 (AID 1882); conditions: Potency: Plasmodium falciparum Dd2 proliferation inhibition; also: nearly all actives have a fitted effect of over 65% in size; also: potency is read from the fitted curve at half-maximal effect
How it was run: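 RBC culture, 0.3% parasitemia / 2.5% Hct final; cpd added by pin tool in DMSO; 72 h, 37 C, 5% CO2; lysis buffer + SYBR Green I, o/n RT dark; FI 485/535; norm. to artemisinin 0.29 uM and DMSO.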

[9] = qHTS for differential inhibitors of proliferation of Plasmodium falciparum line W2 (AID 1883); conditions: Potency: Plasmodium falciparum W2 proliferation inhibition;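 also: parasites grown with compound for 72 h before lysis and staining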; also: potency is read from the fitted curve at half-maximal effect
[10] = qHTS for differential inhibitors of proliferation of Plasmodium falciparum line HB3 (AID 1886); conditions: Potency: Plasmodium falciparum HB3 proliferation inhibition;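 also: parasites grown with compound for 72 h before SYBR Green readout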; also: potency is read from the fitted curve at half-maximal effect
[11] = biological target: Ferritin light chain (Equus caballus) (UniProt P02791); assay: qHTS Validation Assay for Identification of Novel General Anesthetics (AID 2323); also: series mostly up to about 77 µM
Sequence of Ferritin light chain (Equus caballus) (P02791 2-175 limits assumed): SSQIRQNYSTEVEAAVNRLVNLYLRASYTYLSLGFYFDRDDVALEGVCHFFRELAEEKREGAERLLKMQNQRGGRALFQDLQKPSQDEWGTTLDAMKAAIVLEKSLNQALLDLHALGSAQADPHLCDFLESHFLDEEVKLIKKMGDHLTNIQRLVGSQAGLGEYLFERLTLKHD
How it was run: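 Competitive displacement of profluorescent 1-aminoanthracene (1-AMA, 50% saturated solution in PBS) from 10 uM horse-spleen apoferritin. Compounds incubated 10 min at room temperature; fluorescence read at 380 nm excitation/535 nm emission, normalized to free 1-AMA and complex, fitted with four-parameter Hill equation.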

[12] = biological target: ATP-dependent DNA helicase Q1 (Homo sapiens) (UniProt P46063); assay: qHTS Validation Assay for Inhibitors of RecQ-Like Dna Helicase 1 (RECQ1) (AID 2353)
Sequence of ATP-dependent DNA helicase Q1 (Homo sapiens) (P46063 whole entry, looked up): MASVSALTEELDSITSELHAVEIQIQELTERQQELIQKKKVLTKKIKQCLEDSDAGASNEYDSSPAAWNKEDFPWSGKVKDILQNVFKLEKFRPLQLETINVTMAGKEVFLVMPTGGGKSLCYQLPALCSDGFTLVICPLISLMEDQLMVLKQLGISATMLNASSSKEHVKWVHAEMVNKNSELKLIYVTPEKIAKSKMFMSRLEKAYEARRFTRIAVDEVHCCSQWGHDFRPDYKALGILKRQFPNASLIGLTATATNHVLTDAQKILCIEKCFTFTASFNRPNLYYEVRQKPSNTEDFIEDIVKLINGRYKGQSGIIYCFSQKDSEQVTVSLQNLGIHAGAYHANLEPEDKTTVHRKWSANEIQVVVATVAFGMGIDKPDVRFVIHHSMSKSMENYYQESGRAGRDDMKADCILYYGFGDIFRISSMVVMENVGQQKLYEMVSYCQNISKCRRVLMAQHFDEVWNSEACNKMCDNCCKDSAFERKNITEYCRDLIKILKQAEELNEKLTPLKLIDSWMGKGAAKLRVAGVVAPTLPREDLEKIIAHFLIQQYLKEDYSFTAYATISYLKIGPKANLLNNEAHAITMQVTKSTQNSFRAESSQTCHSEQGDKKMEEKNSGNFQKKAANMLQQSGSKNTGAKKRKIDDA
How it was run: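 RECQ1T1 50 nM; forked duplex (20 bp + 30-nt ss tails) 200 nM, ATP 2 mM final; pH 8.0, 2 mM MgCl2, 2.5 ug/ml poly(dI-dC); 15 min compound preincubation; discontinuous kinetic read over 2 h at RT.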

[13] = biological target: RecQ-like DNA helicase BLM (Homo sapiens) (UniProt P54132); assay: qHTS Validation Assay for Inhibitors of Bloom's syndrome helicase (BLM) (AID 2364)
Sequence of RecQ-like DNA helicase BLM (Homo sapiens) (P54132 whole entry, looked up): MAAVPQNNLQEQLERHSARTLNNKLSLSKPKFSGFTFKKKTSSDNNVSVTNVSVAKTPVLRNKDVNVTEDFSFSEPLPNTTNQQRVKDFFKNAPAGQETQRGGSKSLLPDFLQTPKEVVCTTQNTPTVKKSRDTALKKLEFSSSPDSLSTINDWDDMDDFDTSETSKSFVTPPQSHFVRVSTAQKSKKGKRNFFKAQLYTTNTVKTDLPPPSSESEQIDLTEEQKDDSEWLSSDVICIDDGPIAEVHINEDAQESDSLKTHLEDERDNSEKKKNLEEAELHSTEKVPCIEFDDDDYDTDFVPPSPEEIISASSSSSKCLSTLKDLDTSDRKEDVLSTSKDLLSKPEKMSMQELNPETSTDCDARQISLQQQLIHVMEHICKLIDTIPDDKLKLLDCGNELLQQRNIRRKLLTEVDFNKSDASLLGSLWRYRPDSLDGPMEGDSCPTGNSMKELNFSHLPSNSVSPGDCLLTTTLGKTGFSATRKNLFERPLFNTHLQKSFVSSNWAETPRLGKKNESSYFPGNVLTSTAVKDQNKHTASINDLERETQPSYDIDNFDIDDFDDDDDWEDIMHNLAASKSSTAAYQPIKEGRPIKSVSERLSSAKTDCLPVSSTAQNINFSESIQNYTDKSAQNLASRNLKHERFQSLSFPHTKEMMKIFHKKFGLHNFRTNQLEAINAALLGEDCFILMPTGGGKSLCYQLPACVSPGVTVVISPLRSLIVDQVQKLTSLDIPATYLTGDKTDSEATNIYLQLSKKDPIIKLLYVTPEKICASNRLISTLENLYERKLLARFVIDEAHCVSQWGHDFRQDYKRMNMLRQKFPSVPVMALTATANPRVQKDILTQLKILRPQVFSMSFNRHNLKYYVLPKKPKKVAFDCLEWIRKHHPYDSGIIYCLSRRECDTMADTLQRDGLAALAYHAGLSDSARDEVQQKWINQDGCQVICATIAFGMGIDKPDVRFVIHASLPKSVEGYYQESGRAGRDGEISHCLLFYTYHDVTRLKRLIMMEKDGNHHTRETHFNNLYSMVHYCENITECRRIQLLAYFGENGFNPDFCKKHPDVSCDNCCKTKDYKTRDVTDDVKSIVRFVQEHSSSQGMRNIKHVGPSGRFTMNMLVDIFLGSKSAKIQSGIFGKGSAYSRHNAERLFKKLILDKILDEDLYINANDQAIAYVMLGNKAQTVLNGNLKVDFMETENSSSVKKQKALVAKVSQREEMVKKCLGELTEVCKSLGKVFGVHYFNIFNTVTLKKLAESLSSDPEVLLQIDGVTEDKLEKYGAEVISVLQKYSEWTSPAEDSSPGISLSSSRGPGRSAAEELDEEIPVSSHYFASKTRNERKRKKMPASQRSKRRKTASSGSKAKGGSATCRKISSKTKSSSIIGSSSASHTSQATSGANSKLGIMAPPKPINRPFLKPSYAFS
How it was run: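 BLM 50 nM in 25 mM Tris-HCl pH 8.0, 5 mM NaCl, 2 mM MgCl2, 1 mM DTT, 0.01% Tween-20, 2.5 ug/ml poly(dI-dC); 15 min cpd preinc, RT. Start: 200 nM forked DNA + 2 mM ATP (final). TAMRA read, 2 reads 2 h apart.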

[14] = Cytometric Cell-Based qHTS for Inhibitors of the mTORC1 Signaling Pathway in MEF (Tsc2-/-, p53-/-) Cells (AID 2660);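 also: Tsc2 and p53 null MEFs carrying empty vector with compound for 24 h; percent of cells above a phospho-rpS6 to PI ratio cutoff in each well; series mostly up to about 38 µM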
How it was run: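 Cells are plated, treated with compound for 24 hrs at 37 degree Celsius, then fixed, blocked and immunostained for phospho-rpS6 Ser235/236. Propidium iodide counterstain follows. Per-well % positive cells is derived from the PI-normalized phospho-S6 signal.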

[15] = High Content Imaging Cell-Based qHTS for Inhibitors of the mTORC1 Signaling Pathway in MEF (Tsc2-/-, p53-/-) Cells (AID 2666);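 also: percent of cells scored positive for phospho-rpS6 Ser235/236 immunostaining by imaging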
How it was run: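 Inhibition of rpS6 phosphorylation is measured by immunofluorescence imaging in empty-vector Tsc2-/-, p53-/- mouse embryonic fibroblasts after 24 hrs compound exposure at 37 degree Celsius. Results are reported as % positive cells per well.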

[16] = Cytometry Cell-Based qHTS for Inhibitors of the mTORC1 Signaling Pathway in MEF cells (AID 2668); also: potency is read from the fitted curve at half-maximal effect
How it was run: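 WT MEFs (Tsc2-/-, p53-/- stably re-expressing WT Tsc2) in DMEM + 10% FBS received compounds 24 hrs after plating, for 24 hrs at 37 degree Celsius. Fixed cells stained with Alexa-488 anti-phospho-rpS6 Ser235/236 and propidium iodide; laser-scanning cytometry read-out.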

[17] = High Content Imaging Cell-Based qHTS for Inhibitors of the mTORC1 Signaling Pathway in MEF Cells (AID 2667);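 also: Tsc2-/- p53-/- MEFs stably re-expressing wild-type Tsc2 exposed 24 h; series mostly up to about 38 µM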
How it was run: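 Fixed-cell imaging of phospho-S6 (Ser235/236, Alexa-488) after 24 hrs of compound treatment at 37 degree Celsius. Signal was normalized to Hoechst, and thresholds from the highest and lowest wells split cells into % active versus % non-active.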

[18] = Validation screen for small molecules that induce DNA re-replication in MCF 10A normal breast cells (AID 463097); also: nearly all actives have a fitted effect of over 60% in size
How it was run: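 Readout: Hoechst nuclear fluorescence intensity, 405 ex / 500-530 em, by scanning plate imager; re-replication scored as increase in nuclei with elevated DNA content. Cells exposed to compound 48 hr, 37 C, 5% CO2 beforehand.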

[19] = qHTS Assay for Modulators of Human Peripheral Myelin Protein 22 (PMP22) Expression/Activity (AID 1967; active = well fitted curve in the direction sought with a large enough effect in the signal ratio; the % refers to the signal ratio)
How it was run: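 MSC80 mouse Schwann cells stably carrying Pmp22 promoter–green click beetle luciferase plus EF-alpha–red luciferase control were dosed for 24h at 37 °C. Dual-colour luminescence was filter-overlap corrected; %Activity came from green/red ratio versus untreated cells.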

[20] = qHTS Assay for Identification of Small Molecule Inducers of Hypoxia Response (AID 2120; active = well fitted curve in the direction sought with a large enough effect in the signal ratio, with a control signal flat, not every such curve was filed as active; the % refers to the signal ratio)
How it was run: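 HRE-bla ME-180, 2500 cells/well, 0.5% dialyzed FBS medium; cpd titration, 17 h 37 degrees C; CCF4 2.5 h RT; Ex 405, Em 460/530 ratio -> %Activity, AC50.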

SMILES | Potency [1] | Potency [2] | Potency [3] | Potency [4] | Potency [5] | Potency [6] | Potency [7] | Potency [8] | Potency [9] | Potency [10] | Potency [11] | Potency [12] | Potency [13] | outcome [14] | Potency [15] | Potency [16] | Potency [17] | Potency [18] | Potency [19] | outcome [20]
COc1cc2nc(N3CCN(C(=O)C4COc5ccccc5O4)CC3)nc(N)c2cc1OC (stereo unspecified) | inactive | inactive | inactive | 2.24 µM (active) | 3.16 µM (active) | 2.82 µM (active) | 2.51 µM (active) | 11.2 µM (active) | 1.12 µM (active) | 2.82 µM (active) | inactive | inactive | inactive | inactive | inactive | 11.7 µM (active) |  |  |  | 
CCc1cccc2c3c([nH]c12)C(CC)(CC(=O)O)OCC3 (stereo unspecified) | inactive | inactive | inactive | inactive | inactive | inactive | inactive | inactive |  | inactive | inactive | inactive |  | inactive |  | inactive | inactive | inactive |  | 
NC(=O)NO | inactive | inactive | inactive | inactive | inactive | inactive | inactive | inactive | inactive | inactive | inactive | inactive |  | inactive | inactive | inactive | inactive | inactive |  | 
NCCS(=O)(=O)O | inactive | inactive | inactive | inactive | inactive | inactive | inactive | inactive | inactive | inactive | inactive | inactive |  | inactive | inactive | inactive | inactive | inactive | inactive | 
N[C@@H](Cc1c[nH]c2ccc(O)cc12)C(=O)O | inactive | inactive | inactive | inactive | inactive | inactive | inactive | inactive | inactive | inactive | inactive | inactive |  | inactive | inactive |  |  | inactive |  | inactive
CC(C)(Oc1ccc(C2CC2(Cl)Cl)cc1)C(=O)O (stereo unspecified) | inactive | inactive | inactive | inactive | inactive | inactive | inactive | inactive | inactive | inactive | inactive | inactive |  | inactive | inactive | inactive | inactive | inactive |  | 
Nc1ccn([C@H]2CC[C@@H](CO)O2)c(=O)n1 | inactive | inactive | inactive | inactive | inactive | inactive | inactive | inactive | inactive | inactive | inactive | inactive |  | inactive | inactive | inactive | inactive | inactive |  | 
CN1CCC(=C2c3ccccc3CC(=O)c3sccc32)CC1 | inactive | inactive | inactive | 10 µM (active) | 2.24 µM (active) | 3.55 µM (active) | 4.47 µM (active) |  | 0.891 µM (active) | 10 µM (active) | inactive | inactive | inactive | inactive | inactive | inactive | inactive | inactive |  | 
Nc1c2c(nc3ccccc13)CCCC2 | inactive | inactive | inactive | 10 µM (active) | 10 µM (active) | 8.91 µM (active) | 10 µM (active) |  | 5.62 µM (active) | 12.6 µM (active) | inactive | inactive | inactive | inactive | inactive | inactive | inactive | inactive |  | 
NC(=O)OCC(COC(N)=O)c1ccccc1 | inactive | inactive | inactive | inactive | inactive | inactive | inactive | inactive | inactive | inactive | inactive | inactive | inactive | inactive |  | inactive | inactive | inactive |  | 
CN1CCC(=C2c3ccccc3C=Cc3ccccc32)CC1 | inactive | inactive | inactive | 5.01 µM (active) | 8.91 µM (active) | 11.2 µM (active) | 12.6 µM (active) | 5.01 µM (active) | 2.82 µM (active) | 11.2 µM (active) | inactive | inactive | inactive | inactive | inactive |  | inactive | inactive |  | 
CN(C)c1nc(N(C)C)nc(N(C)C)n1 | inactive | inactive | inactive | inactive | inactive | inactive | inactive | inactive | inactive | inactive | inactive | inactive |  | inactive | inactive | inactive | inactive | inactive | inactive | 
COc1ccc2c(c1)c(CC(=O)O)c(C)n2C(=O)c1ccc(Cl)cc1 | inactive | inactive | inactive | inactive | inactive | inactive | inactive | inactive |  | inactive | inactive | inactive | inactive | inactive | inactive |  | inactive | inactive |  | inactive
CCC1(C)CC(=O)NC1=O (stereo unspecified) | inactive | inactive | inactive | inactive | inactive | inactive | inactive | inactive | inactive | inactive | inactive | inactive | inactive | inactive |  | inactive | inactive | inactive |  | 
